Laboratory results published in ChEMBL document CHEMBL3988442, “University of Dundee, Small-Polar-MMV Screening Library” (2021).
The whole screen tested about 48,000 compounds, of which about 13,000 (27%) showed an effect of 50% or more. The list shows a part of the results.

System: Wolbachia pipientis
Test: Anti-Wolbachia Cell-Based Screen
Assay type: functional
Set-up: scale not given: in the data most compounds retested in dose-response had high values
Details: 5 µM

Compound	Percent Effect [%]
CCC(C)NC(=O)Nc1ccc(CN2CCOC2=O)cc1 (stereo not drawn)	17.46
Cc1cc(C(=O)NCCc2nc3c(s2)CCCC3)n(C)n1	113.4
COc1ccc(CN(C)[C@@H]2CN(C(=O)c3ccccc3)C[C@H]2O)cc1	114.6
Cc1cccc(C(C(=O)NC(C)(C)CN2CCCC2)N(C)C)c1 (stereo not drawn)	106.7
CSCc1noc(CN2CCC3(CC2)CC(=O)N(CC=C(C)C)C3)n1	10.72
Cc1noc(C)c1CN1CCc2ncnc(-c3ccc(F)cc3)c2CC1.O=C(O)C(F)(F)F	85.48
CN(Cc1ccco1)C[C@H]1OC[C@@H]2CCN(Cc3cccnc3)C[C@@H]21.O=C(O)C(F)(F)F.O=C(O)C(F)(F)F.O=C(O)C(F)(F)F	7.341
CNS(=O)(=O)CCCN1CCCCCC1c1ccc(C)o1 (stereo not drawn)	-40.39
COc1cccc(CCN2C[C@H]3CCNCC[C@H]3S2(=O)=O)c1.O=C(O)C(F)(F)F	12.24
CC(C)(C)OC(=O)N[C@H]1CCN(C(=O)c2cc(Cl)c[nH]2)C1	-15.92
O=C(C1CCCC1)N1CCCC([C@@H]2C[C@H](C(F)F)n3ncnc3N2)C1 (stereo partly drawn)	108.9
CN(C)Cc1nnc(C2CCN(c3ncccc3Cl)CC2)n1C1CC1	-16.88
Cc1cc(CS(=O)(=O)c2ccccc2)no1	-12.79
O=C(CCc1cn[nH]c1)N1C[C@@H](CN2CCCCCC2)[C@@H](CO)C1	3.932
Cc1noc([C@@H]2C[C@H]3CN(Cc4ccc5c(c4)OCO5)C[C@H]3O2)n1.O=C(O)C(F)(F)F	-40.6
Cc1ccc(NC(=O)C2=CN=S=N2)cc1	-3.511
CCc1nc(C2CCCN2Cc2nnc(Cc3ccccc3)o2)no1 (stereo not drawn)	6.131
c1ccc(-c2nc(CNCCn3cccn3)cs2)cc1	17.11
CC1CCc2nc(O)c(C(=O)NCCCN3CCN(C)CC3)cc2C1 (stereo not drawn)	-5.002
COc1ccccc1OCc1cc(C(=O)N2CCOCC2CO)n[nH]1 (stereo not drawn)	-19.45
O=C(NCC1CCCO1)c1nc2c(s1)CCCN2c1ncccn1 (stereo not drawn)	95.9
CCC1CN(CCCO)c2ccccc2O1 (stereo not drawn)	49.62
Oc1nc(C2CC2)nc2c1nnn2C1CCN(Cc2ccoc2)CC1	197.8
CCc1ccc(C(NC(=O)CN(C)S(C)(=O)=O)C(C)(C)C)o1 (stereo not drawn)	-2.175

Compound	Percent Effect [%]
C1CCCN(c2nc(C3CC3)no2)CC1	3.376
Cc1ncc2c(n1)CCCC2NC(=O)c1ccc(Cn2cccn2)cc1 (stereo not drawn)	102.9
Cc1nc(C)n(CC2CCCN(CCC(=O)N3CCOCC3)C2)n1 (stereo not drawn)	132.9
COC(=O)NCC(=O)N(C)Cc1csc(-c2cccs2)n1	-9.296
CCN(C(=O)c1nc2c(s1)CCCN2S(C)(=O)=O)C(C)C	111.8
CC(=O)N1CCC2(CC1)CN(CC1CC1)c1ccc(F)cc12	110.5
CCN(Cc1ccoc1)C(=O)Nc1ccccc1CN(C)C(C)=O	-2.695
Cc1ccc(CCCC(=O)N2CCC(=O)Nc3cccnc32)s1	9.523
CCOCC(=O)N1CCC(Cc2nnc(SC)n2C)CC1	5.722
CNc1cncc(C2CCCN2Cc2ccnc(N3CCCC3)n2)n1 (stereo not drawn)	113.8
CC1CCN(S(=O)(=O)N2CCCC(c3cccc(C(=O)O)c3)C2)CC1 (stereo not drawn)	-0.2169
COCC(=O)N1CCc2nc(-c3cnccn3)nc(O)c2C1	104.8
NC(=O)c1cccc(CC2CCN(C(=O)CCc3cccc(F)c3)C2)c1 (stereo not drawn)	-3.46
Cc1cnc(N2CCC3(CC2)CC3C(=O)NCC2CC2)nc1 (stereo not drawn)	-18.23
Cc1nc(-c2cccc(C(=O)O)c2)cc(C2CCCN(C(C)C)C2)n1 (stereo not drawn)	109.5
C[C@@H]1C[C@@H]2CCN(C(=O)c3cnccn3)C[C@H]2O1	-10.48
Cc1cc(C(=O)NC2CC(=O)N(C(C)C)C2=O)c(C)n1C(C)C (stereo not drawn)	-25.95
NC(=O)c1cn[nH]c1C1CCCN1C(=O)c1ccccn1 (stereo not drawn)	92.76
Cn1c(C2CCCN2C(=O)CN2CSCC2=O)nc2ccccc21 (stereo not drawn)	-5.788
O=C(c1ccc2c(c1)COC2)N1CCCN(Cc2cscn2)CC1	97.01
CCc1nc2n(n1)CC(NCc1nc(C)c(C)o1)CC2 (stereo not drawn)	-17.82
CCc1nc(C)sc1CN1C[C@@H](C)[C@@](C)(O)C1	98.2
Cc1ccc(-c2nc(CN3CCOC(Cn4cccn4)C3)co2)cc1 (stereo not drawn)	108.6
O=C(O)C(F)(F)F.O=C(c1ccco1)N1C[C@H]2CCCN(CC3CCOCC3)[C@H]2C1	-19.49
